According to PubChem BioAssay (NCATS):
Records with an inconclusive call do not appear. Values without a mark were called inactive. Activity calls are given as the source filed them.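 Rule for the calls: active = compounds whose dose-response curve shows a full or clear partial loss of cell viability, called from curve shape rather than a numeric limit; inconclusive = weak partial curves or an effect only at the top dose; inactive = no dose-dependent loss of viability.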

test: Cell Viability - Hek293 (AID 427); details: qHTS;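 note: cells exposed to compound for 40 hours at 37 °C before reading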
From the text: NIH Chemical Genomics Center [NCGC]
NIH Molecular Libraries Screening Centers Network [MLSCN]
National Institutes of Environmental Health Sciences [NIEHS]
National Toxicology Program [NTP]
We have developed a 1536-well cell-based assay for quantitative high throughput screening (qHTS) against a number of cell lines to determine in vitro cytotoxicity of small molecules. This particular assay uses the Hek 293 cell line which is derived from human embryonic kidney cells (transformed with adenovirus).
NCGC Assay Protocol Summary:
The CellTiter-Glo luminescent cell viability assay (Promega) is a homogeneous method to measure the number of viable cells in culture. The end point readout of this assay is based on quantitation of intracellular ATP, an indicator of metabolic activity, using the luciferase reaction. Luciferase catalyzes the oxidation of beetle Luciferin to oxyluciferin and light in the presence of ATP. The luminescent signal is proportional to amount of ATP present.
Using the CellTiter-Glo luminescent cell viability assay, the amount of cellular ATP was measured in the Hek293 cell line with complete culture medium following compound treatment for 40 hours. The assay was performed in opaque white Kalypsys 1536-well plates. In the screen, tamoxifen and doxorubicin were used as positive controls. Library compounds were measured for their ability to cause acute toxicity in the cell line, as reflected by a decrease in intracellular ATP levels, in a concentration-dependent manner. Data were normalized to the controls for basal activity (DMSO only) and 100% inhibition (100 uM tamoxifen). AC50 values were determined from concentration-response data modeled with the standard Hill equation.
qHTS protocol fo CellTiter Glo Hek 293 cellular assay
[Step] [Parameter] [Value] [Description]
2. Time; 5 hr; 37 °C incubation
4. Controls; 23 nL; Tamoxifen 0.34 uM to 100 uM & Doxorubicin 0.02 nM to 100 uM
5. Time; 40 hr; 37 °C incubation
6. Reagent; 5 uL; CellTiter Glo reagent
7. Time; 20 min; Room Temperature
8. Detection; Luminescence; Viewlux plate reader
Keywords: cell viability, cytotoxicity, Hek293 cell line, luminescence, NTPHTS, NTPHTS_NCGC, NIEHS, EPA, DSSTox, MLSMR, MLSCN, NIH Roadmap, qHTS, NCGC
Potency is the fitted concentration of half-maximal effect.

Row | Compound | Potency
1 | Cc1ccnc2c1NC(=O)c1cccnc1N2C1CC1 | > 92 µM
2 | NC(N)=NC(N)=NCCc1ccccc1 | > 92 µM
3 | NNC(=O)c1ccncc1 | > 92 µM
4 | O=C(O)c1cc(=O)[nH]c(=O)[nH]1 | > 92 µM
5 | CC(=O)[C@H]1CC[C@H]2[C@@H]3CCC4=CC(=O)CC[C@]4(C)[C@H]3CC[C@]12C | 48.5 µM (active)
6 | O=C(N[C@H](CO)[C@H](O)c1ccc([N+](=O)[O-])cc1)C(Cl)Cl | > 92 µM
7 | CC[C@H](C)C(=O)O[C@H]1C[C@@H](C)C=C2C=C[C@H](C)[C@H](CC[C@@H]3C[C@@H](O)CC(=O)O3)[C@H]21 | > 92 µM
8 | Cc1noc(NS(=O)(=O)c2ccc(N)cc2)c1C | > 92 µM
9 | C[C@]12C=CC(=O)C=C1CC[C@@H]1[C@@H]2C(=O)C[C@@]2(C)[C@H]1CC[C@]2(O)C(=O)CO | > 92 µM
10 | Cc1ncc([N+](=O)[O-])n1CCO | > 92 µM
11 | Cc1nnc(NS(=O)(=O)c2ccc(N)cc2)s1 | > 92 µM
12 | CCc1cc(C(N)=S)ccn1 | > 92 µM
13 | CC(=O)Oc1ccccc1C(=O)Nc1ncc([N+](=O)[O-])s1 | 32.6 µM (active)
14 | CN(C)c1ccc(C(=C2C=CC(=[N+](C)C)C=C2)c2ccc(N(C)C)cc2)cc1 | 5.18 µM (active)
15 | CC1=NN(c2ccccc2)C(=O)C1 | > 92 µM
16 | Cc1cc(NS(=O)(=O)c2ccc(N)cc2)no1 | > 92 µM
